Screening data from PubChem BioAssay.
JMJD2E inh: qHTS Assay for Inhibitors of Human Jumonji Domain Containing 2E (JMJD2E); Lysine-specific demethylase 4E (Homo sapiens), B2RXH2; JMJD2E catalytic domain, FDH-coupled NADH fluorescence (FDH is formaldehyde dehydrogenase); Potency, µM (series often up to 57.1 µM), inactives show top-dose activity change, negative = inhibition, most hits filed as inhibitors; hit rate 1.6% among 230,000;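 further: 0% = wells with enzyme and -100% = buffer wells without enzyme; nearly all actives have a fitted effect of over 50% in size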
Target sequence (B2RXH2 1-337 limits assumed): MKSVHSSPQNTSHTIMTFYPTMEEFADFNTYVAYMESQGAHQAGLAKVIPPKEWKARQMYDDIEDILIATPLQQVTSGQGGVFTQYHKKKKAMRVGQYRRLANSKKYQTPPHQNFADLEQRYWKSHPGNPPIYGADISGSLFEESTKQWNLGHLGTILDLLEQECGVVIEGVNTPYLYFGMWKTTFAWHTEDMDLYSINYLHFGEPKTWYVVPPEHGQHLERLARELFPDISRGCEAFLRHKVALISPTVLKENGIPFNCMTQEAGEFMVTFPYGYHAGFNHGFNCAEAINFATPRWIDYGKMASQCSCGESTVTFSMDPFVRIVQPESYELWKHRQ
ALDH1A1 block: qHTS Assay for Inhibitors of Aldehyde Dehydrogenase 1 (ALDH1A1) | Purified ALDH1A1, NADH fluorescence, propionaldehyde substrate | Potency, µM (highest dose often 75.3 µM), without a hit: at the top dose activity, negative = inhibition, actives largely listed as inhibitors | hit rate 7.3% among 220,000;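 further: plate controls were no enzyme wells and a reference inhibitor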
HPGD inh: qHTS Assay for Inhibitors of HPGD (15-Hydroxyprostaglandin Dehydrogenase) | purified HPGD, NADH fluorescence kinetic, PGE2 substrate | Potency, µM, for the others: at the highest dose activity change, negative = inhibition, hits mostly inhibitors | hit rate 4.3% among 150,000 | AID 894, 2007
Target sequence (P15428 whole entry, looked up): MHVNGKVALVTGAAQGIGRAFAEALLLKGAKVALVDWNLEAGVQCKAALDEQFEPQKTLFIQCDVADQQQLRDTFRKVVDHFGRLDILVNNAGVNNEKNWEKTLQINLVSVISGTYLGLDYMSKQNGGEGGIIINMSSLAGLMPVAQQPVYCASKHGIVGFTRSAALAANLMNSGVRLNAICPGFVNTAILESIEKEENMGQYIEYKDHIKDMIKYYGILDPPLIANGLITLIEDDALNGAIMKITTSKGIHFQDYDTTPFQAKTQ
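20 nM HPGD preincubated 15 min at room temperature with compound in 50 mM Tris-HCl pH 8, 0.01% Tween 20. Started with 1 mM NAD+ and 30 uM prostaglandin E2; NADH fluorescence (360/450 nm) read 5 times over 30-s intervals, last minus first.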
Tau fluor counter: Counterscreen qHTS for Inhibitors of Tau Fibril Formation, Fluorescence Polarization; AID 1463, 2008; Potency, µM (highest dose often 57.7 µM), inactives show at the highest dose activity change, negative = decrease; tau K18 P301L Alexa594 fluorescence, heparin fibrillization; hit rate 0.93% among 280,000; active means well fitted curve in the direction sought with a large enough effect; inconclusive means small, poorly fitted or top-dose-only effect, or another doubt; inactive means no such curve, though single readings can be large; an effect the other way counts as inactive or inconclusive; further: nearly all actives have a fitted effect of over 55% in size
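Human K18 P301L tau (15 uM unlabeled plus 0.24 uM Alexa 594-labeled, final) in 100 mM sodium acetate pH 7 was mixed with compound and 20 uM heparin and incubated 6 hr at 37 C.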
Tau fibril FP: qHTS for Inhibitors of Tau Fibril Formation, Fluorescence Polarization. K18 P301L tau heparin fibrillization, Alexa594 FP, 6 h. Potency, µM (doses to about 57.7 µM), for inactives: at the highest dose activity, negative = inhibition, usual class: inhibitors. hit rate 0.39% among 280,000. AID 1468, 2008; active means well fitted curve in the direction sought with a large enough effect; inconclusive means small, poorly fitted or top-dose-only effect, or another doubt; inactive means no such curve, though single readings can be large; an effect the other way counts as inactive or inconclusive; further: nearly all actives have a fitted effect of over 55% in size
Target sequence (P10636 561-689 P618L limits assumed): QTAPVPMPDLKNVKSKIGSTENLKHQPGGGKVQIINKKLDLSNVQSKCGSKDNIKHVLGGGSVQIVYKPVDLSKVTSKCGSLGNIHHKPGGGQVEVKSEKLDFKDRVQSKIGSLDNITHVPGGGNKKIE
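FP of Alexa 594-tau after heparin (20 uM) induction. Substrate: human K18 P301L, 15 uM unlabeled, 0.24 uM labeled. Buffer 100 mM sodium acetate pH 7. 6 hr, 37 C.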
Tau fibril ThT: qHTS for Inhibitors of Tau Fibril Formation, Thioflavin T Binding; recombinant tau K18 P301L, heparin-induced fibrillization, ThT fluorescence; Potency, µM (titrated, usually from 57.4 µM), inactives show at the highest dose activity, negative = inhibition, usual class: inhibitors; hit rate 2.1% among 270,000; active means well fitted curve in the direction sought with a large enough effect; inconclusive means small, poorly fitted or top-dose-only effect, or another doubt; inactive means no such curve, though single readings can be large; an effect the other way counts as inactive or inconclusive; further: nearly all actives have a fitted effect of over 55% in size
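ThT emission at 510 nm, taken 1 hr after adding 30 uM dye, quantifies aggregates formed when 20 uM heparin acts on human tau K18 P301L for 6 hr at 37 C.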
Numbers without * were called inactive; u = inconclusive; x = no result shown; [ ] = remark or other dose. Sampled rows, rich in hits. Any-hit rate of the full collection: about 9.9%. Unless noted, the call rests on the fitted dose curve; in most records, active means well fitted inhibition curve with a large enough effect (not every such curve was filed as active); inconclusive means small, poorly fitted or top-dose-only effect, or another doubt; inactive means no such curve, though single readings can be large or run the other way. Unless noted, on the % scale 0 is the no-effect control and ±100 the full control effect; potency means the concentration at half of the fitted maximal effect.

SMILES	JMJD2E inh	ALDH1A1 block	HPGD inh	Tau fluor counter	Tau fibril FP	Tau fibril ThT
[O-]/[N+](=C\C=C\c1ccccc1)c1ccccc1	0.9%	x	x	-15.6%	2.7%	-14.5%
Cc1cnn(CCC(=O)NNC(=S)Nc2cccc(Cl)c2)c1	9.2%	u	-10.8%	-6.9%	3.6%	-9.5%
COc1ccc(OCc2nnc(SCC(=O)N(C)Cc3ccccc3)n2N)cc1	-24.2%	8.91µM*	x	-1.6%	-4.4%	-11.2%
COc1cccc(-c2nn3c(-c4ccco4)nnc3s2)c1	-14.7%	3.55µM*	u	1.9%	4.8%	-3.3%
Cc1ccc(S(=O)(=O)NN=C2C3CC4CC(C3)CC2C4)cc1[N+](=O)[O-]	-1.9%	17.8µM*	-17.0%	-2.8%	-4.9%	1.9%
Cc1ccc(C(=O)C(NC(=O)c2ccco2)Nc2sc3c(c2C(N)=O)CCCC3)cc1 (stereo not given)	u	u	-11.7%	u	-12.1%	28.2µM*
CCOC(=O)c1ccc(-n2c(CCC(=O)O)ccc2-c2ccc(Br)cc2)cc1	x	x	x	-11.5%	-10.4%	u
CC(C)(C)C1CCc2nc(NC(=O)COc3ccc(F)cc3)sc2C1 (stereo not given)	x	x	x	-6.7%	-9.2%	u
Cn1c(/C(C#N)=N/O)nc2ccccc21	-19.8%	u	-5.2%	-10.2%	-12.8%	-6.2%
COC(=O)c1ccc(/C=N/Nc2nc3ccccc3[nH]2)cc1	4.9%	-1.3%	x	-27.6%	9.4%	u
O=C(Nc1nnc(SCc2ccc(F)cc2)s1)c1ccc2ncsc2c1	u	u	-19.2%	-6.8%	-3.3%	3.2%
CCO[C@H]1OC(C(=O)NC2CC2)=C[C@@H](c2csc3ccccc23)[C@@H]1CCCO	2.5%	u	x	-8.2%	-0.6%	-2.1%
Nc1nc2ccccc2[nH]1	x	20µM*	-10.9%	x	x	x
CC(C)(C)c1ccc(C(=O)Nc2sc3c(c2C(=O)O)CCC3)cc1	u	0.0%	x	u	-7.2%	14.1µM*
COC(=O)/C=C\CCc1coc(/C=C\CNC(=O)OC)n1	x	3.2%[13.5 µM]	x	-3.8%[11.6 µM]	-8.6%[11.6 µM]	-5.6%[11.5 µM]
CCOC(=O)c1c(NS(=O)(=O)c2cccc(OC)c2)sc2c1CCC2	u	10µM*	35.5µM*	-24.7%	-10.4%	u
COc1ccccc1-n1cnc2cc(C(=O)NCc3ccco3)ccc21	-5.5%	u	12.6µM*	-1.7%	-8.7%	-2.2%
Cc1ccc(-c2nn3c(C)nnc3s2)cc1NC(=O)c1ccc(OC(C)C)cc1	7.6%	12.6µM*	1.12µM*	6.9%	9.3%	0.4%
Cc1cc(C)cc(NS(=O)(=O)c2ccc3[nH]cc(C(=O)N4CCc5ccccc54)c(=O)c3c2)c1	-1.0%	10µM*	-25.7%	u	-21.1%	-12.3%
O=C(CSC1=NC(=O)C(c2ccccc2)C(=O)N1)Nc1ccccc1Cl (stereo not given)	0.8%	20µM*	-8.9%	-11.1%	-8.8%	u
COc1ccc(N(C(=O)c2ccccc2C)S(=O)(=O)c2cccs2)cc1	-5.4%	11.2µM*	-15.0%	12.0%	-0.8%	13.7%
COc1ccccc1C(=O)Nc1ccc(C(=O)OCc2cc(=O)n3c4c(sc3n2)CCCC4)cc1	x	x	x	-3.4%	-3.3%	12.9%
COC(=O)C1CCN(c2cc(=O)n(-c3ccccc3Cl)c(=O)[nH]2)CC1	11.5%	17.8µM*	-8.0%	-1.3%	-3.0%	-10.1%
CC(C)CC(=O)NC(=S)Nc1ccccc1C(=O)Nc1ccccc1	-3.9%	10µM*	-15.1%	-8.5%	-0.6%	-9.8%
COc1ccc(-c2nc(-c3ccccc3)[nH]c(=O)c2C#N)cc1	-9.1%	-0.9%	20µM*	-8.8%	-4.2%	-6.3%
SMILES	JMJD2E inh	ALDH1A1 block	HPGD inh	Tau fluor counter	Tau fibril FP	Tau fibril ThT
COc1cc(C#CC#CCN2CCCCC2)ccc1O	u	1.58µM*	14.1µM*	-11.3%	-5.8%	-3.2%
COc1cccc(OC)c1-c1nn2c(-c3ccco3)nnc2s1	-0.2%	u	15.8µM*	-2.2%	0.7%	-10.8%
COc1ccccc1NC(=O)N(Cc1ccco1)Cc1cc2c(C)ccc(C)c2[nH]c1=O	u	17.8µM*	-13.3%	-6.9%	-4.1%	u
CN1CCN(C(=O)/C(=C/c2ccccc2)c2ccccc2)CC1	7.5%	-0.1%	12.6µM*	-9.9%	-10.7%	-0.5%
CCN[C@@H]1C[C@H](C)S(=O)(=O)c2sc(S(N)(=O)=O)cc21	2.6%[25.5 µM]	13.3%[20.9 µM]	-2.7%	x	x	x
CCOc1cc(C(=O)OCC(=O)c2c(N)n(C)c(=O)n(C)c2=O)cc(OCC)c1OCC	-7.5%	11.6%	-22.4%	-15.8%	-14.7%	6.6%
COc1ccc(CNC(=O)c2ccc(S(=O)(=O)N3CCCC3)cc2)cc1OC	6.4%	10µM*	-14.2%	-4.2%	-6.1%	-1.5%
CCCCCOCC1CC(C/C(C)=N/Nc2nc(-c3ccccc3)cs2)C(=O)O1 (stereo not given)	-0.2%	25.1µM*	-6.5%	u	-6.9%	u
Cc1cccc2cc(CNCC3CCCO3)c(Cl)nc12 (stereo not given)	-4.5%	-6.8%	x	-5.9%	7.7%	-12.3%
CC(=O)c1c(C)n(CCO)c2ccc(O)cc12	-3.7%	1.1%	-9.6%	-3.2%	3.0%	0.2%
COc1ccc(CNC(=O)C2(c3cccs3)CCOCC2)cc1	x	x	x	2.8%	u	-1.5%
O=C(NC(NC(=S)Nc1c(Cl)cccc1Cl)C(Cl)(Cl)Cl)OCc1ccccc1 (stereo not given)	5.4%	10µM*	-12.9%	u	u	-0.7%
Cc1ccc(N2C(=O)[C@@H]3[C@H](C2=O)[C@H]2C=CC=NN2[C@@H]3C(=O)Nc2ccccc2)cc1	-8.2%	25.1µM*	x	0.8%	6.7%	-13.0%
Cc1cc(-c2ccccc2)nc(SCC(=O)N2CCCC2)n1	-10.4%	-0.6%	x	-1.1%	-5.5%	-4.0%
COC(=O)C1=C(C)N(Cc2ccccc2)[C@]23O[C@](C(=O)OC)(C(=O)N2C1c1ccccc1)C(C(=O)OC)=C3C(=O)OC (stereo not given in full)	x	10.8%[13.5 µM]	x	-16.3%[11.6 µM]	-3.4%[11.6 µM]	-19.0%[11.5 µM]
C[C@H](NC(=O)c1ccc(Cl)c(Cl)c1)c1ccc(-c2ccccc2)cc1	x	5.3%[13.5 µM]	-9.8%	x	x	x
